# Reference: PubChem BioAssay (Tox21)
# Activity calls are given as the source filed them. Entries that show only a call come without a potency. Unless noted, the call rests on the fitted dose curve; in most records, active means well fitted curve in the direction sought with a large enough effect in the repeat runs; inconclusive means weak or mixed curves; inactive means no such curve, though single readings can be large; an effect the other way counts as inactive or inconclusive.
# Experiments:
# [1] = qHTS assay to identify small molecule antagonists of the glucocorticoid receptor (GR) signaling pathway - cell viability counter screen (AID 720693); further: nearly all actives have a fitted effect of over 55% in size; further: potency means the concentration at half of the fitted maximal effect
# [2] = qHTS assay for identifying genotoxic compounds that show differential cytotoxicity against isogenic chicken DT40 cell lines with known DNA damage response pathways - wild type cell line (AID 743012); further: nearly all actives have a fitted effect of over 60% in size; further: potency means the concentration at half of the fitted maximal effect
# How it was run: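 Wild-type DT40 cells (300/well) exposed to compounds for 40 hours at 37 C/5% CO2. Viability read by CellTiter-Glo luminescence after 30 min at room temperature.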
# [3] = qHTS assay for identifying genotoxic compounds that show differential cytotoxicity against isogenic chicken DT40 cell lines with known DNA damage response pathways - Rev3 mutant cell line (AID 743014); further: nearly all actives have a fitted effect of over 55% in size; further: potency means the concentration at half of the fitted maximal effect
# [4] = qHTS assay for identifying genotoxic compounds that show differential cytotoxicity against isogenic chicken DT40 cell lines with known DNA damage response pathways - Rad54/Ku70 mutant cell line (AID 743015); further: nearly all actives have a fitted effect of over 60% in size; further: potency means the concentration at half of the fitted maximal effect
# [5] = qHTS assay to identify small molecule antagonists of the androgen receptor (AR) signaling pathway - cell viability counter screen (AID 743033; further: nearly all actives have a fitted effect of over 45% in size; further: potency means the concentration at half of the fitted maximal effect)
# [6] = qHTS assay to identify small molecule antagonists of the androgen receptor (AR) signaling pathway using the MDA cell line - cell viability counter screen (AID 743041; further: nearly all actives have a fitted effect of over 45% in size; further: potency means the concentration at half of the fitted maximal effect)
# How it was run: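 MDA-kb2 AR-luc human breast carcinoma cells (MMTV-luciferase, AR/GR responsive) were treated with compounds plus R1881 agonist for 16 h at 37 °C. Viability was read as CellTiter-Fluor fluorescence in the same wells as the reporter assay.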
# [7] = qHTS assay to identify small molecule antagonists of the thyroid receptor (TR) signaling pathway - cell viability counter screen (AID 743064); further: nearly all actives have a fitted effect of over 50% in size; further: potency means the concentration at half of the fitted maximal effect
# How it was run: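 Fluorescence from CellTiter-Fluor, added after 23.5 h exposure at 37 °C, reported viability of GH3.TRE-Luc cells co-treated with compound and 1 nM T3. Measured in the same wells as the luciferase TR readout.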
# [8] = test system: thyroid hormone receptor (rat, GH3 cells); experiment: qHTS assay to identify small molecule agonists of the thyroid receptor (TR) signaling pathway (AID 743066; calls by dose curve)
# [9] = target: Estrogen receptor (Homo sapiens) (UniProt P03372); experiment: qHTS assay to identify small molecule antagonists of the estrogen receptor alpha (ER-alpha) signaling pathway (AID 743069; active means well fitted curve in the direction sought with a large enough effect in the signal ratio in the repeat runs, not every such curve was filed as active; inconclusive means weak or mixed curves, or effect the other way; inactive means no such curve, though single readings can be large or run the other way; the % refers to the signal ratio; further: potency means the concentration at half of the fitted maximal effect)
# Estrogen receptor (Homo sapiens), sequence (P03372 whole entry, looked up): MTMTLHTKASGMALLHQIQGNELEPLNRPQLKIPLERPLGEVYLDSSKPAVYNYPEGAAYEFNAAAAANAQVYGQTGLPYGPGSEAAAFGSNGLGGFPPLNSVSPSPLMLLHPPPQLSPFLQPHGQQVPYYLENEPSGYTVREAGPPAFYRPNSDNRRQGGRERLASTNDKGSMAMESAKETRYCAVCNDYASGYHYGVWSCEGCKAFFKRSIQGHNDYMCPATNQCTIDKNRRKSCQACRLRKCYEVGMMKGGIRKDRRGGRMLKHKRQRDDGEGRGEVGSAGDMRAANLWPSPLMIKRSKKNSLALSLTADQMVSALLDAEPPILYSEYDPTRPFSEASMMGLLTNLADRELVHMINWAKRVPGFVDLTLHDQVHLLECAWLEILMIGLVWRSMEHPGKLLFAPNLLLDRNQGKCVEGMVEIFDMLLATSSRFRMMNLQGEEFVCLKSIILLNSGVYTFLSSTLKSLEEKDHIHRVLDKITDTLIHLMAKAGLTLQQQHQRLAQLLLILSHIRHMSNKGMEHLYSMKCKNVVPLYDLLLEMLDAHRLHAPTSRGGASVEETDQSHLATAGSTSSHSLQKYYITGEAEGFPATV
# How it was run: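 HEK293 cells stably carrying an ER-alpha-UAS-bla beta-lactamase reporter were pre-cultured overnight in 2% charcoal-stripped FBS medium. Test compounds in DMSO were added together with 17beta-estradiol for 18 hr at 37C. Read-out was fluorescence after 2 hr with LiveBLAzer B/G FRET substrate at room temperature.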
# [10] = qHTS assay to identify small molecule antagonists of the estrogen receptor alpha (ER-alpha) signaling pathway - cell viability counter screen (AID 743074; calls by dose curve; further: nearly all actives have a fitted effect of over 45% in size; further: potency means the concentration at half of the fitted maximal effect)
# [11] = target: Estrogen receptor (Homo sapiens) (UniProt P03372); experiment: qHTS assay to identify small molecule agonists of the estrogen receptor alpha (ER-alpha) signaling pathway (AID 743075; calls by dose curve; further: potency means the concentration at half of the fitted maximal effect)
# [12] = target: Estrogen receptor (Homo sapiens) (UniProt P03372); experiment: qHTS assay to identify small molecule agonists of the estrogen receptor alpha (ER-alpha) signaling pathway using the BG1 cell line (AID 743079); conditions: BG1Luc4E2 cells, ERE-luciferase agonist, 22 h; activation: at 70.3 µM (top of the series); further: nearly all actives have a fitted effect of over 20% in size; further: potency means the concentration at half of the fitted maximal effect
# [13] = qHTS assay to identify small molecule antagonists of the estrogen receptor alpha (ER-alpha) signaling pathway using the BG1 cell line (AID 743080; calls by dose curve;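 further: BG1 cells stimulated with 17beta-estradiol alongside compound; nearly all actives have a fitted effect of over 25% in size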; further: potency means the concentration at half of the fitted maximal effect)
# How it was run: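 Luminescence from a 4×ERE-luciferase reporter in BG1-Luc-4E2 cells served as read-out. Cells, pre-cultured 5 days in stripped-serum phenol-red-free medium, were exposed to compound with 17beta-estradiol co-stimulation for 21.5 h at 37 C.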
# [14] = qHTS assay to identify small molecule antagonists of the estrogen receptor alpha (ER-alpha) signaling pathway using the BG1 cell line - cell viability counter screen (AID 743081);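 further: compound given together with 17beta-estradiol as the ER stimulus; nearly all actives have a fitted effect of over 45% in size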; further: potency means the concentration at half of the fitted maximal effect
# Aromatase (Homo sapiens) = Aromatase (Homo sapiens) (UniProt P11511); experiment: qHTS assay to identify aromatase inhibitors (AID 743083); further: nearly all actives have a fitted effect of over 55% in size; further: potency means the concentration at half of the fitted maximal effect
# Aromatase (Homo sapiens), sequence (P11511 whole entry, looked up): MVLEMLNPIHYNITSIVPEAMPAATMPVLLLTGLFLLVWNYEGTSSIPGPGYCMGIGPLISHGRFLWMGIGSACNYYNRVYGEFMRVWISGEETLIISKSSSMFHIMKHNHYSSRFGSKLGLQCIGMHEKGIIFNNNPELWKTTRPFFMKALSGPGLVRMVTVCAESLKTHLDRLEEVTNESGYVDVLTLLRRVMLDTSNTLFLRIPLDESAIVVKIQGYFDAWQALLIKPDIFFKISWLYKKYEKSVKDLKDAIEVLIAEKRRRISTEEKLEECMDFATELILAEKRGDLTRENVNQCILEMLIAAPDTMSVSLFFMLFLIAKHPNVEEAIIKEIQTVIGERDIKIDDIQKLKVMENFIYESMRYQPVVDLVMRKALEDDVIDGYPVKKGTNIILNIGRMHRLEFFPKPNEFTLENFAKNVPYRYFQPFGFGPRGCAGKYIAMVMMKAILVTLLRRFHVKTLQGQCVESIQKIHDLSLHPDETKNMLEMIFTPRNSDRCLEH
# [15] = target: Androgen receptor (Homo sapiens) (UniProt P10275); experiment: qHTS assay to identify small molecule antagonists of the androgen receptor (AR) signaling pathway using the MDA cell line (AID 743042; further: nearly all actives have a fitted effect of over 55% in size; further: potency means the concentration at half of the fitted maximal effect)
# Androgen receptor (Homo sapiens), sequence (P10275 whole entry, looked up): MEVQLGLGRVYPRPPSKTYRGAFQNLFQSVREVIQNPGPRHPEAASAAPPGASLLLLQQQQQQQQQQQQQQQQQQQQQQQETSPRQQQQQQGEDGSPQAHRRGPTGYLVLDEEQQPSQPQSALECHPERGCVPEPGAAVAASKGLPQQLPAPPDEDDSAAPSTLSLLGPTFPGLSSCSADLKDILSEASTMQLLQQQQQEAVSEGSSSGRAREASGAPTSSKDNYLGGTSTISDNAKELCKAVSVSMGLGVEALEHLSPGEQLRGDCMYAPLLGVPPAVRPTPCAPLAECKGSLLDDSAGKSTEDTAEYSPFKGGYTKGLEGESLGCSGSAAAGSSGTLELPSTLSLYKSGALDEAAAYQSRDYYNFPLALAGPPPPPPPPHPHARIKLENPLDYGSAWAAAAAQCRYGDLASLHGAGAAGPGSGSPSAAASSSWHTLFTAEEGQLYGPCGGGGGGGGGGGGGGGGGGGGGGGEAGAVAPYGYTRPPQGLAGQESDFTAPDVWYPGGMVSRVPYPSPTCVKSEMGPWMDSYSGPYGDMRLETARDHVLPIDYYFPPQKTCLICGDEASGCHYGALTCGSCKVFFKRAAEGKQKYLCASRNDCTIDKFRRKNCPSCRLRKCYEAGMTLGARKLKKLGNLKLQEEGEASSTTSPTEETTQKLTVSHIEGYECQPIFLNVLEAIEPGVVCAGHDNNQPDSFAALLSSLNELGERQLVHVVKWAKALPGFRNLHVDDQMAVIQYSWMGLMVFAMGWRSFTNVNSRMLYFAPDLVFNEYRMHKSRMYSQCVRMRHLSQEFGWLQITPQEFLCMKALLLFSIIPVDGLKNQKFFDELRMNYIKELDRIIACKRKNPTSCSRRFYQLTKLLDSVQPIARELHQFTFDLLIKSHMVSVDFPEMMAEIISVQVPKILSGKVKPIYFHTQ
# How it was run: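 MDA-kb2 cells (human breast carcinoma, stably carrying an MMTV-luciferase reporter responsive to AR and GR) were plated at 3,000 cells/well and preincubated 5 hr at 37C, then given compound plus R1881 agonist for 16 h. ONE-Glo luminescence was read.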
# [16] = qHTS assay to identify small molecule antagonists of the thyroid receptor (TR) signaling pathway (AID 743065); further: nearly all actives have a fitted effect of over 55% in size; further: potency means the concentration at half of the fitted maximal effect
# How it was run: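 GH3.TRE-Luc rat pituitary cells carrying two TR response elements driving luciferase were plated for 4 h, given compound plus 1 nM T3 (final), and incubated 23.5 h at 37 C. ONE-Glo luminescence measured reporter inhibition; CellTiter-Fluor fluorescence tracked cytotoxicity.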
# [17] = target: Androgen receptor (Homo sapiens) (UniProt P10275); experiment: qHTS assay to identify small molecule antagonists of the androgen receptor (AR) signaling pathway (AID 743035; active means well fitted inhibition curve with a large enough effect in the signal ratio in the repeat runs, not every such curve was filed as active; inconclusive means weak or mixed curves, or effect the other way; inactive means no such curve, though single readings can be large or run the other way; the % refers to the signal ratio; further: potency means the concentration at half of the fitted maximal effect)
# How it was run: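 HEK293 cells stably carrying UAS-beta-lactamase reporter, 2,000/well, given compounds plus R1881 agonist and incubated 16 h at 37C. LiveBLAzer B/G FRET substrate then added for 2 h at room temperature before fluorescence reading.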
# [18] = target: Androgen receptor (Homo sapiens) (UniProt P10275); experiment: qHTS assay to identify small molecule agonists of the androgen receptor (AR) signaling pathway (AID 743036; active means well fitted activation curve with a large enough effect in the signal ratio in the repeat runs, with a control signal flat, not every such curve was filed as active; inconclusive means weak or mixed curves, or effect the other way; inactive means no such curve, though single readings can be large or run the other way; the % refers to the signal ratio)
# How it was run: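 Fluorescence from a beta-lactamase FRET substrate served as read-out in AR-UAS-bla GripTite HEK293 cells. Cells were treated with DMSO-dissolved compounds for 16 h at 37C, then with LiveBLAzer B/G substrate for 2 h at room temperature.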
# [19] = target: Androgen receptor (Homo sapiens) (UniProt P10275); experiment: qHTS assay to identify small molecule agonists of the androgen receptor (AR) signaling pathway using the MDA cell line (AID 743040; further: nearly all actives have a fitted effect of over 20% in size)
# How it was run: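 MDA-kb2 breast carcinoma cells stably carrying an MMTV-driven luciferase reporter (AR- and GR-responsive) were seeded and held 5 h at 37C, 0% CO2, then exposed to compounds in DMSO for 16 h. Luminescence was read 30 min after ONE-Glo addition.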
SMILES,Potency [1],Potency [2],Potency [3],Potency [4],Potency [5],Potency [6],Potency [7],Potency [8],Potency [9],Potency [10],Potency [11],Potency [12],Potency [13],Potency [14],Potency (Aromatase (Homo sapiens)),Potency [15],Potency [16],Potency [17],outcome [18],outcome [19]
CCCCc1ccccc1,inactive,inactive,inactive,inactive,inactive,inactive,inactive,inactive,inactive,inactive,inactive,inactive,inactive,inactive,inactive,,,,,
Cc1nn(-c2cc(NS(C)(=O)=O)c(Cl)cc2Cl)c(=O)n1C(F)F,inactive,inactive,inactive,inactive,inactive,inactive,inactive,inactive,,inactive,,,,inactive,inactive,inactive,inactive,,,
CCNc1nc(NC(C)C(C)C)nc(SC)n1 (stereo not drawn),inactive,38.6 µM (active),34.4 µM (active),61.1 µM (active),inactive,inactive,inactive,inactive,inactive,inactive,inactive,inactive,inactive,inactive,inactive,,,,,
CC(=O)[O][Pb]([c]1ccccc1)([c]1ccccc1)[c]1ccccc1,0.776 µM (active),0.154 µM (active),0.122 µM (active),0.122 µM (active),0.549 µM (active),1.72 µM (active),,,54.9 µM [cytotoxic] (active),6.92 µM (active),49 µM [inconclusive] (active),,,10.9 µM (active),0.193 µM (active),0.611 µM (active),0.077 µM (active),,,
CC(C)NCC(O)c1ccccc1Cl (stereo not drawn),inactive,inactive,inactive,inactive,inactive,inactive,inactive,inactive,inactive,inactive,inactive,inactive,inactive,inactive,inactive,inactive,inactive,inactive,inactive,
N#CCCl,inactive,inactive,inactive,inactive,inactive,inactive,inactive,inactive,inactive,inactive,,28.4 µM (active),,inactive,inactive,,inactive,,,
N#CC(C#N)=NNc1cccc(Cl)c1,6.92 µM (active),2.73 µM (active),2.73 µM (active),2.43 µM (active),2.45 µM (active),4.86 µM (active),3.44 µM (active),,0.692 µM [inconclusive] (active),,,,2.17 µM (active),5.45 µM (active),2.73 µM (active),1.93 µM (active),0.969 µM (active),,,
C=CCOC(=O)c1ccccc1N,inactive,inactive,inactive,inactive,inactive,inactive,inactive,inactive,inactive,inactive,inactive,inactive,inactive,inactive,inactive,inactive,inactive,inactive,inactive,
CCC1(CC)C(=O)N=C(O)NC1=O,inactive,inactive,inactive,inactive,inactive,inactive,inactive,inactive,inactive,inactive,inactive,inactive,inactive,inactive,inactive,,inactive,,,
O=c1c2ccccc2c(=O)c2c1cc(Cl)c1[nH]c3c([nH]c12)c(Cl)cc1c(=O)c2ccccc2c(=O)c13,inactive,inactive,inactive,inactive,inactive,inactive,inactive,inactive,inactive,inactive,inactive,inactive,inactive,inactive,inactive,,,,,
O=c1[nH]c(Cl)c(Cl)cc1Cl,inactive,inactive,inactive,inactive,inactive,inactive,inactive,inactive,,inactive,,,,inactive,inactive,inactive,,,,
Fc1ccc(C(OCCN2CCN(CCCc3ccccc3)CC2)c2ccc(F)cc2)cc1,21.3 µM (active),2.11 µM (active),2.11 µM (active),3.76 µM (active),21.3 µM (active),21.1 µM (active),9.44 µM (active),,,15.1 µM (active),inactive,,,21.1 µM (active),18.8 µM (active),16.8 µM (active),7.5 µM (active),15.1 µM (active),inactive,
COCCC#N,inactive,inactive,inactive,inactive,inactive,inactive,inactive,inactive,,inactive,,,,inactive,inactive,,inactive,,,
CCOC(=O)Cc1ccccc1,inactive,inactive,inactive,inactive,inactive,inactive,,inactive,inactive,inactive,inactive,inactive,inactive,inactive,inactive,inactive,inactive,inactive,inactive,inactive
Brc1cccc(-c2ccccc2)c1,inactive,inactive,inactive,inactive,inactive,inactive,inactive,inactive,,inactive,inactive,,,inactive,inactive,,inactive,,,
